In the supplement of paper PMC6555819:

Columns and labels:
Test in all cases: PBM binding z-score (relative to random genomic background probes); higher = stronger binding; sequences stand for … in GC…GCGATTGACAGCGTAGAATGAAGG
[1] = tested on: RARb homodimer (NR concentration 270 nM)
Method in brief: (§1)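 Binding z-scores were set against random background probes. The data came from custom Agilent 4×180K protein-binding microarrays carrying double-stranded probes with 34-nt variable regions, incubated 1 h with ligand-free nuclear receptor dimers. Partner-specific antibodies detected binding, and scanned fluorescence was regression-normalized.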

[2] = tested on: RARg:RXRa (NR concentration 270 nM, RXRa partner concentration 90 nM)
Method in brief: as §1

[3] = tested on: RARg homodimer (NR concentration 270 nM)
Method in brief: as §1

[4] = tested on: RXRa DBDmut IVT, anti-RXR (DBD mutation: RXRa K156A/R161A, NR concentration 90 nM)
Method in brief: as §1

[5] = tested on: RXRa homodimer (NR concentration 180 nM)
Method in brief: as §1

[6] = tested on: THRa:RXRa (NR concentration 90 nM, RXRa partner concentration 90 nM)
Method in brief: as §1

[7] = tested on: THRa homodimer (NR concentration 90 nM)
Method in brief: as §1

[8] = tested on: VDR homodimer (NR concentration 270 nM)
Method in brief: as §1

Row | Sequence | PBM binding z-score [1] | PBM binding z-score [2] | PBM binding z-score [3] | PBM binding z-score [4] | PBM binding z-score [5] | PBM binding z-score [6] | PBM binding z-score [7] | PBM binding z-score [8]
1 | CGAACTAGGTCACCAGGCCAGTGAAGAGGTTGGA | 3.33 | 4.61 | 5.11 | 1.05 | 3.21 | 2.98 | 0.969 | 0.372
2 | CAATGTAGGTTAAGGGGGTCATTCAGTTTGAAAG | 4.09 | 5.27 | 3.94 | 3 | 5.94 | 3.9 | 2.81 | 6.76
3 | CCTACTGGGCCAACAAGGTCATTGATGCCGATAA | 3.24 | 2.97 | 2.76 | 0.655 | 3 | 3.4 | 2.41 | 3.7
4 | CAGACTAGGTCAAAGGTCAAAGTCGAGCCAACCA | 5.25 | 8.9 | 7.48 | 3.08 | 10.3 | 4.68 | 1.38 | 3.17
5 | CTCGAAAGGTCGGTTGAGGTCAGTATACGGATAA | 4.41 | 4.95 | 4.93 | 1.63 | 4.02 | 5.26 | 3.23 | 3.44
6 | CTATGTAGGTTAAGGGGGTCATTCAATTTGAAAG | 3.69 | 4.93 | 3.88 | 2.02 | 5.5 | 3.97 | 1.83 | 5.01
7 | ATATGTAGGTTAGGGCCATTCAGAAAGTAGGGAA | 1.13 | 0.818 | 0.94 | 0.769 | 0.668 | 1.47 | 0.811 | 0.685
8 | ATATGTAGGTTAGGGTCATTTAGAAAGTAGGGAA | 3.38 | 3.86 | 2.8 | 2.29 | 5.07 | 4.06 | 3.22 | 3.84
9 | AATACAGGGTCATTAGGCCAGAGTAGGTACGAAT | 2.95 | 4.94 | 4.39 | 3.84 | 5.53 | 3.28 | 1.07 | 3.17
10 | ATCGAACGGTCGAGGTGAGTATAGAGAAAGGGAA | 0.591 | 0.56 | 1.16 | -0.533 | 0.211 | 1.06 | 0.0248 | -0.386
11 | AGTCAAAGTTCAGCACGAGGTAACGTAAAGCACG | 3.59 | 5.19 | 5.78 | 3.52 | 3.51 | 3.78 | 1.13 | 2.3
12 | ATATGTAGGTTAGGCTCATTCAGAAAGTAGGGAA | 0.0368 | 0.252 | 0.612 | 0.0964 | 0.205 | 0.086 | -0.237 | -0.178
13 | CCGTGTAGGTTACGAGGGGGCATTCAGTGCGAAT | 2.58 | 3.76 | 3.23 | 1.74 | 2.46 | 4.03 | 1.23 | 3.94
14 | TAGCCTAGGTCATAGGCCAGTATACCACGCGAAC | 2.58 | 3.89 | 4.21 | 0.7 | 3.51 | 2.65 | 0.622 | 0.651
15 | CCTACTGGGCCAAGGTCATTGCTCAGTCAAAGCA | 3.23 | 3.53 | 2.97 | 1.25 | 2.85 | 3.42 | 2.02 | 3.2
16 | CGAACTTGGTCAAAGGACAGTGAAAGGCGACGTA | 1.3 | 1.24 | 1.69 | -0.0652 | 0.736 | 0.657 | -0.391 | -0.0452
17 | CCGAGTAGGTTACGAGGGGGCATTGAGTGCGAAT | 1.96 | 3.29 | 2.3 | 1.46 | 2.21 | 3.98 | 0.378 | 3.76
18 | GGAACGGGGGCAAGTTGATAGCAGAGTTTGATGG | 2.35 | 3.33 | 3.16 | 3.37 | 2.6 | 2.51 | 1.27 | 4.04
19 | CGAACTAGGTCACCAGGACAGTGAAGAGGTTGGA | 3.32 | 4.52 | 5.42 | 1.45 | 3.39 | 3.28 | 1.95 | 0.49
20 | ATATGTAGGTTAGGTTCATTCAGAAAGTAGGGAA | 1.29 | 1.47 | 1.35 | 3.43 | 2.17 | 1.8 | 0.787 | 5.47
21 | AGATGTAGGTTAGGGTCATTCAGAAAGTAGGGAA | 3.52 | 3.98 | 3 | 2.56 | 4.81 | 3.92 | 3.4 | 4.44
22 | ATATGTAGGTTAGGGTCATTAAGAAAGTAGGGAA | 3.33 | 3.59 | 2.76 | 2.22 | 4.57 | 3.9 | 2.76 | 3.54
23 | TCATATAGGTTAAAGGTGAAAGTCGGTGTGGTAA | 2.56 | 3.92 | 1.76 | 1.94 | 5.99 | 2.62 | 0.942 | 0.81
24 | CTATGTAGGTTAACGGGGTCATTCAGTTTGAAAG | 4.24 | 5.11 | 3.74 | 3.05 | 6.78 | 4.44 | 2.55 | 7.5
25 | CGTCAAAGTTCTAGGTAACGTAACAGAAAGCAGC | -0.287 | 0.0968 | 0.323 | 0.31 | 0.135 | 0.719 | 0.349 | -0.0157
26 | CGTCCAAGGTCAACGCTAGGTCAGTGAAAGCATT | 5.38 | 7.88 | 7.21 | 3.69 | 6.38 | 4.61 | 3.53 | 2.6
27 | CGAACTAGGTCAAAGGGCAGTGAAAGGCGACGTA | 3.46 | 5.34 | 4.91 | 1.65 | 5.31 | 3.11 | 0.218 | 0.354
28 | GCTTACGGGTGAAAGGTTATAGCATGAATAGAAT | 1.48 | 3.01 | 1.34 | 0.431 | 4.95 | 2.2 | 0.0422 | -0.0188
